# PubChem BioAssay (NCATS)
# Inconclusive results are not listed. Values without a mark were called inactive. Activity calls are given as the source filed them. The call rests on the fitted dose curve; in most records, active means well fitted cell-killing curve with a large enough effect; inconclusive means small, poorly fitted or top-dose-only effect; inactive means no such curve, though single readings can be large or run the other way.
# Test: qHTS of pediatric cancer cell lines to identify multiple opportunities for drug repurposing: Primary screen for SJ-GBM2 cells (AID 1347091)
# Conditions: SJ-GBM2 viability, CellTiter-Glo luminescence, 48 h; series mostly up to 46 µM; activity change, negative = cytotoxic: at the top concentration
# Source text: Drug repurposing or repositioning has been offered as a strategy for drug development in oncology programs. This approach has special potential for childhood cancers and other rare or orphan diseases, where the expected return on new drug development has been a disincentive to pharmaceuticals.
# In this project we exploit the poly-pharmacology of drugs to discover new indications via phenotypic screening of a panel of 19 well-characterized cell lines derived from solid tumors seen in children and adolescents. The goal is to identify approved drugs with previously unrecognized anticancer properties that has the potential to reveal new mechanisms and biological processes involved in carcinogenesis or drug resistance. We employed a titration-based paradigm (quantitative high-throughput screening or qHTS), where all compounds were tested at multiple concentrations for their effect on cell viability. Concentration-response curves (CRCs) were derived directly from the primary screen, and both potency and efficacy values were used to identify compounds with robust bioactivity profiles. We screened the NIH Chemical Genomics Center (NCGC) Pharmaceutical Collection (NPC) and Mechanism Interrogation Plate (MIPE) small molecule collections of approved and investigational compounds against these cell lines; and measured metabolically active cells after 48 hours of compound treatment as a proxy for cell viability.
# Assay Submitter: Nathalia J. Martinez, National Center for Advancing Translational Sciences, National Institutes of Health, Rockville, MD, USA; email: natalia.martinez@nih.gov
# [1] Shen, M et al. Quantitative high-throughput phenotypic screening of pediatric cancer cell lines identifies multiple opportunities for drug repurposing. Oncotarget 2017 Dec 19;9(4):4758-4772. PMID 29435139.
# The cells were obtained from University of North Carolina (UNC), Pediatric Preclinical Testing Program (PPT), and Coriell Institute (CI).
# qHTS cell viability assay:
# Cells were assayed in growth media at a density of 500-1,000 cells/well. Five microliters of cells were dispensed into 1,536-well, white, solid-bottom, TC-treated plates (Greiner Bio One) using a multidrop dispenser and incubated at 37 degrees C, 5% CO2, under a humidified atmosphere for 5 hours. Twenty-three nanoliters of compounds and controls (neutral control DMSO or positive control bortezomib at final concentration of 2.3 µM) were subsequently transferred by Kalypsys pintool. For primary screens, the MIPE collection was tested at 11-point dilutions (final concentrations range from 0.78 nM to 46 µM) and the NPC collection at 8-point dilutions (final concentrations range from 0.59 nM to 46 µM). Compounds tested in follow-up screens were assayed at 11-point dilutions. Cells were incubated for 48 hours, followed by addition of 3 uL of CellTiter-Glo (Promega). After a 15 min incubation at room temperature, samples were analyzed for luminescence intensity using a ViewLux High-throughput CCD imager equipped with clear filters.
# Potency means the concentration at half of the fitted maximal effect.
SMILES,"activity change, negative = cytotoxic",Potency
CC(C)[C@H](O)C(=O)N[C@@H](C)C(=O)N[C@@H]1C(=O)N(C)CCc2ccccc21,-11.9%,
NC[C@H]1O[C@H](O[C@@H]2[C@@H](O)[C@@H](O[C@H]3O[C@H](CO)[C@@H](O)[C@H](N)[C@@H]3O)[C@H](N)C[C@@H]2N)[C@H](O)[C@@H](O)[C@H]1O,0.862%,
O=C(O)C1=CC(O)C(O)[C@H](O)C1 (stereo not given in full),6.27%,
CN1CCN2c3ncccc3Cc3ccccc3C2C1 (stereo not given),2.33%,
O=C(NCCCCN1CCOCC1)c1cc2ccccc2o1,11.8%,
Cc1cnc(Nc2cccc(CN3CCOCC3)c2)nc1Nc1cccc(S(=O)(=O)NC(C)(C)C)c1,,4.18 µM (active)
CC[C@H](C=C[C@@H](C)[C@H]1CC[C@H]2[C@@H]3CC=C4C[C@@H](O)CC[C@]4(C)[C@@H]3CC[C@]12C)C(C)C,6.12% [at 16.1 µM],
CC1(C)CC(=O)c2c(C(F)(F)F)nn(-c3ccc(C(N)=O)c(NC4CCC(O)CC4)c3)c2C1 (stereo not given),,0.264 µM (active)
CC[C@H](C)C(=O)O[C@H]1C[C@H](O)C=C2C=C[C@H](C)[C@H](CC[C@@H](O)C[C@@H](O)CC(=O)O)[C@H]21,-3.18%,
CC[C@H](C)n1cc(C)c2c(C(=O)NCc3c(C)cc(C)[nH]c3=O)cc(-c3ccc(N4CCNCC4)nc3)cc21,29.9%,
COC(=O)[C@H](c1ccccc1Cl)N1CCc2sccc2C1,-19.5%,
N#CC(c1ccnc(NCCc2cccnc2)n1)c1nc2ccccc2s1 (stereo not given),,9.35 µM (active)
Cc1ccc(C2=Nc3ccc(Cl)cc3OC2)cc1,,23.5 µM (active)
COC1CCC(C(=O)c2ccc3nc4c(cc3c2)CCCO4)CC1 (stereo not given),,18.7 µM (active)
N=C1SC(=Cc2ccc(-c3ccc4c(c3)C(=O)NC4=O)o2)C(=O)N1c1ccc(Br)cc1,,2.64 µM (active)
CC1=C(CC(=O)O)c2cc(F)ccc2C1=Cc1ccc(S(C)=O)cc1 (stereo not given),8.16%,
CO[C@H]1/C=C\O[C@@]2(C)Oc3c(C)c(O)c4c(O)c(c(C=NN5CCN(C6CCCC6)CC5)c(O)c4c3C2=O)NC(=O)C(C)=CC=C[C@H](C)[C@H](O)[C@@H](C)[C@@H](O)[C@@H](C)[C@H](OC(C)=O)[C@H]1C,-48.6%,
C[C@@H]1CC=CC=CC=CC=C[C@@H](O[C@@H]2O[C@H](C)[C@@H](O)[C@H](N)[C@H]2O)C[C@@H]2O[C@](O)(C[C@@H](O)C[C@@H]3O[C@@H]3C=CC(=O)O1)C[C@H](O)[C@@H]2C(=O)O,-21.2%,
C[C@@]1(c2cc(-c3cncnc3)c(F)cc2F)CCSC(N)=N1,,4.69 µM (active)
COC(=O)N1CCN(Cc2cccc(NC(=O)Nc3ccc(C)nc3)c2F)CC1,7.88%,

SMILES,"activity change, negative = cytotoxic",Potency
Nc1ncnc2c1ncn2[C@@H]1O[C@H](CO)[C@@H](O)[C@@H]1O,,2.35 µM (active)
Clc1ccc(C2(c3ccc(-c4cn[nH]c4)cc3)CCNCC2)cc1,,5.26 µM (active)
OC[C@H]1O[C@@H](OCCc2ccc(O)cc2)[C@H](O)[C@@H](O)[C@H]1O,14.4%,
Cc1[nH]c(C=C2C(=O)Nc3ccc(S(=O)(=O)N(C)c4cccc(Cl)c4)cc32)c(C)c1C(=O)N1CCN(C)CC1,,2.09 µM (active)
CN(C)CCOc1cc(-c2cn[nH]c2)ccc1NC(=O)C1COc2ccccc2O1 (stereo not given),-19.2%,
CCNC(=O)[C@H]1O[C@@H](n2cnc3c(N)nc(NCCc4ccc(CCC(=O)O)cc4)nc32)[C@H](O)[C@H]1O,14.4%,
COc1ccc2ccc(=O)oc2c1CC=C(C)C,-3.38%,
c1cc(OCCN2CCCCC2)cc(-c2n[nH]c3ccc(-c4ncn[nH]4)cc23)c1,-16.7%,
CCCCC(C)(C)[C@H](O)C=C[C@H]1[C@H](O)CC(=O)[C@H]1CC=CCCCC(=O)O,-6.53%,
C[C@H]1O[C@@H](n2cc(F)c(=O)[nH]c2=O)[C@H](O)[C@H]1O,12.7%,
C[C@H]1COC2=C1C(=O)C(=O)c1c2ccc2c1CCCC2(C)C,,20.9 µM (active)
Fc1ccc(CNc2ncnc3ccc(F)cc23)cc1,-19.5%,
NC(=O)c1nnn(Cc2cc(Cl)c(C(=O)c3ccc(Cl)cc3)c(Cl)c2)c1N,,18.7 µM (active)
O=C(Nc1cccc(C(F)(F)F)c1)Nc1cc(S(=O)(=O)NC2CC2)ccc1-c1ccsc1,,26.4 µM (active)
CC(C)C[C@H](NC(=O)c1cc2ccccc2s1)C(=O)N1CCN(C(=O)[C@H](CO)NS(=O)(=O)c2ccc(Cl)cc2Cl)CC1,,18.7 µM (active)
Cc1c(C(=O)Nc2ccc(N3C[C@@H](C)O[C@@H](C)C3)nc2)cccc1-c1ccc(OC(F)(F)F)cc1,,18.7 µM (active)
Cc1nc(C(=O)NCC(=O)O)c(O)c2ccc(Oc3ccccc3)cc12,-11.7%,
C[C@@H]1[C@H](O)[C@@H](C)C=CC=CC=CC=CC=CC=CC=C[C@H](O[C@@H]2O[C@H](C)[C@H](O)[C@H](N)[C@@H]2O)C[C@@H]2O[C@](O)(C[C@@H](O)C[C@@H](O)[C@H](O)CC[C@@H](O)C[C@@H](O)CC(=O)O[C@H]1C)C[C@H](O)[C@@H]2C(=O)O,20.6%,
CC1(C)[C@H]2CC[C@]3(C)[C@@H](C(=O)C=C4[C@@H]5C[C@@](C)(C(=O)O)CC[C@]5(C)CC[C@]43C)[C@@]2(C)CC[C@@H]1O,1.8%,
COC(=O)Nc1ccc(-c2nc(N3CCOCC3)c3cnn(C4CCN(C(=O)OC)CC4)c3n2)cc1,,4.69 µM (active)
